Screening data: PubChem BioAssay, National Center for Advancing Translational Sciences (NCATS)
HT1080NT lethal: kills 2HG-producing HT-1080-NT fibrosarcoma cells; HT-1080-NT fibrosarcoma viability, CellTiter-Glo ATP luminescence, 48 h; Potency, µM (doses to about 46.1 µM), for inactives: top-dose activity, negative = less viability, usual class: cytotoxic; 1.6% of 360,000 active;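 also: NT is the 2HG producing partner of a matched IDH1 knockdown line; potency is read from the fitted curve at half-maximal effect; 0% = DMSO-treated cells and -100% = media-only wells without cells; nearly all actives have a fitted effect of over 55% in size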
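HT-1080-NT; 750 cells/well; 5% FBS RPMI; 48 h compound, 37 degrees C; CellTiter-Glo luminescence; curve fitting and curve-class assignment.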
IL-1B inflam inh: blocks inflammasome-driven IL-1 beta release; THP-1 LPS/ATP IL-1B secretion, AlphaLISA, 16 h; hits give low values; activity change, % at 57.5 µM; 4.7% of 360,000 active; in the data active = activity change below about -50%; inconclusive = mostly about -30% to -49%
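THP-1 cells pretreated 1 hr with compounds (up to 57.5 uM final), then stimulated with LPS (250 ng/mL final) plus ATP (1.25 mM final); secreted IL-1B measured by AlphaLISA after 16 hr, decreased signal indicating inhibition.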
HT1080 IDH1KD tx: HT-1080 IDH1 knockdown cell toxicity (counter line); HT-1080 IDH1 knockdown viability, ATP luminescence, 48 h; Potency, µM (highest dose often 46.1 µM), without a hit: top-dose activity, negative = toxicity, hits mostly cytotoxic; 2% of 360,000 active; AID 686971;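 also: potency is read from the fitted curve at half-maximal effect; 0% = DMSO wells and -100% = cell-free medium wells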
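Assay cells: HT-1080 with IDH1 knockdown, 750 per well, RPMI/5% FBS. Exposure: 48 h at 37 °C following 2 h pre-incubation. Read: CellTiter-Glo luminescence; fitted concentration-response, curve class assigned.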
DT40 TDP1 CPT: growth inhibition of DT40 Tdp1-/-;hTDP1 cells with camptothecin (screen for TDP1 inhibitors); chicken DT40 Tdp1-/-;hTDP1 cells + 20 nM CPT, ATP luminescence, 48 h; Potency, µM (highest dose often 46.2 µM), for the others: at the top dose activity change, negative = growth inhibition, actives largely listed as inhibitors; 12% of 420,000 active; AID 686979; also: potency is read from the fitted curve at half-maximal effect; nearly all actives have a fitted effect of over 55% in size
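Chicken DT40 Tdp1-/- cells complemented with human TDP1, 400 cells/well, exposed to compounds plus 20 nM camptothecin for at least 48 h at 37 C; viability read as ATP content by CellTiter-Glo luminescence.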
DT40 TDP1 no CPT: qHTS for Inhibitors of human tyrosyl-DNA phosphodiesterase 1 (TDP1): qHTS in cells in absence of CPT. Potency, µM (top dose mostly 46.2 µM), without a hit: at the highest dose activity change, negative = growth inhibition, hits mostly inhibitors. AID 686978, 2013. DT40 Tdp1-/- hTDP1 cells, no CPT, ATP luminescence, 48 h. 15% of 420,000 active; also: potency is read from the fitted curve at half-maximal effect; nearly all actives have a fitted effect of over 55% in size
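Luminescent ATP content (CellTiter-Glo) served as the growth readout. Knockout chicken DT40 cells expressing human TDP1 were exposed to compounds without camptothecin for a minimum 48 hr at 37 °C.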
* marks the source's active call; other numbers are inactive results; ? = inconclusive; . = not tested or not shown. Only some compounds are listed: those with a hit (about 19% of all), similar ones and a draw of the others. Unless noted, calls follow the shape of the dose curve; as a rule, active = well fitted curve in the direction sought with a large enough effect; inconclusive = small, poorly fitted or top-dose-only effect, or another doubt; inactive = no such curve, though single readings can be large; an effect the other way counts as inactive or inconclusive. Unless noted, % is scaled to controls: 0 for no effect and ±100 for the full control effect.

SMILES	HT1080NT lethal	IL-1B inflam inh	HT1080 IDH1KD tx	DT40 TDP1 CPT	DT40 TDP1 no CPT
COc1ccc(CN(C)C(=O)[C@H](Cc2ccccc2)NC(=O)c2ccco2)c(OC)c1	6.7%	-19.4	10.9%	?	?
CN(C)CCNC(=O)c1ccc2nc([C@@H]3O[C@H](CO)[C@H](O)[C@H](O)[C@H]3O)[nH]c2c1	12.7%	-6.2	21.0%	12.9%	0.5%
COc1cc2[nH]c(=S)nc(NCC3CCCO3)c2cc1OC (configuration not stated)	5.5%	0.0	4.7%	-10.0%	-1.3%
O=[N+]([O-])c1ccc(/C=N/Nc2ncc(-c3ccccc3)cn2)cc1	7.7%	-9.4	2.4%	3.6%	0.5%
Cc1nn(Cc2ccc(Cl)cc2Cl)c(Cl)c1/C=C/C(=O)OCC(=O)NCC(F)(F)F	-5.3%	0.1	-21.5%	-29.2%	20.6µM*
CCC1Sc2ccc(S(=O)(=O)Nc3ccc(OC)c(OC)c3)cc2NC1=O (configuration not stated)	-21.6%	-12.7	?	20.6µM*	8.2µM*
CC(=O)CCS(=O)(=O)c1ccc(NC(C)=O)cc1	?	-7.8	?	13µM*	18.4µM*
CCCCOc1cccc(C(=O)Nc2cc(NC(=O)c3ccco3)ccc2OC)c1	.	.	.	18.4µM*	20.6µM*
Cc1cc([N+](=O)[O-])ccc1NC(=O)c1csc(C)c1C	-4.4%	-18.1	3.4%	?	?
CN(c1ccccc1)c1ncnc2c1cnn2C	.	.	.	-13.9%	?
CC(C)n1c(N2CCN(C(=O)NCc3ccccc3)CC2)nc2ccccc21	11.9%	-25.1	13.2%	?	23.1µM*
COc1ccc(CNC(=S)NC(C)CCc2ccccc2)cc1 (configuration not stated)	-13.3%	-20.6	-16.6%	?	?
CCCCn1nnnc1C(c1cc2ccccc2o1)N1CCN(c2ccccc2F)CC1 (configuration not stated)	15.6%	-21.0	6.9%	?	?
CCCCn1nnnc1C(c1cc2ccccc2o1)N1CCCCC1 (configuration not stated)	3.0%	-8.2	-28.1%	?	?
O=C(CCNS(=O)(=O)c1ccccc1F)N1CCN(C/C=C/c2ccccc2)CC1	1.3%	-19.8	-11.1%	3.9%	?
CC(C)(C)NC(=O)C(c1ccc(F)cc1)N(Cc1ccco1)C(=O)c1csnn1 (configuration not stated)	-4.8%	-28.9	-4.6%	?	-12.3%
Cc1cc(C(C)(C)C)cc(CN2CCN(S(=O)(=O)c3cccs3)CC2)c1O	-2.8%	-13.0	0.0%	-6.5%	0.184µM*
CC(=O)N1CCN(S(=O)(=O)c2cccc(C(=O)NCCC3=CCCCC3)c2)CC1	?	-5.8	-6.7%	2.91µM*	-18.5%
O=C(Cn1ncc2c3ccccc3n(Cc3cccc(Cl)c3)c2c1=O)Nc1ccc(F)cc1F	.	.	.	29.1µM*	20.6µM*
O=C(Oc1ccccc1)N1CCC2(CC1)CCN(c1ccccn1)CC2	.	.	.	16.4µM*	?
CC(C)N(Cc1cn[nH]c1-c1ccc(-c2ccccc2)cc1)Cc1nccn1C	14.6µM*	-73.5*	20.6µM*	?	?
Cc1ccc(Nc2c([N+](=O)[O-])ccc3nonc23)cc1C	-1.5%	-16.0	1.1%	-2.5%	2.5%
COC(=O)c1c(-c2ccc(Cl)cc2)noc1N1CCN(c2cccc(OC)c2)CC1	.	.	.	16.4µM*	5.8µM*
CC1=C(C(=O)N2CCCCCC2)CC(CC(=O)NCCCCc2ccccc2)C(=O)N1Cc1ccccc1 (configuration not stated)	-0.3%	-22.0	-9.4%	18.4µM*	20.6µM*
